# High-throughput results from PubChem BioAssay.
# Rows were chosen to be rich in hits. Some 2% of all compounds tested hit in one or more screens of this group.
# LEDGF integ inh – blockers of LEDGF/p75-dependent integrase strand transfer – biochemical, TR-FRET, high throughput, primary screen. HIV-1 integrase (with human LEDGF/p75). TR-FRET IN-LEDGF/p75 DNA integration, Eu/Cy5. inhibition, % at 3.7 µM. actives 0.64% (n = 370,000);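 active means inhibition above the screen-wide mean plus 3 SD, cut at about 13% in these data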;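 further: signal is the Cy5 over europium emission ratio at 671 and 618 nm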
# MBD2 DNA inh – inhibitors of MBD2 binding to methylated DNA, primary screen, biochemical, TR-FRET, DNA-binding domain, human; inhibition, % at 4.4 µM; AID 686964, 2013; actives 0.31% (n = 370,000); MBD2 binding to methylated oligonucleotide; in the data active means inhibition above about 13%
# TCR CD3 inh – inhibitors of human TCR-CD3 interaction, primary screen, biochemical, fluorescence, TAMRA-labeled TCR probe. T-cell receptor (TCR). inhibition, % at 9.4 µM. actives 0.37% (n = 360,000); in the data active means inhibition above about 19%;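 further: recombinant mutant TCR 2C K166C tagged with TAMRA read by polarization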
# UHRF1 binding – UHRF1 methylated DNA binding inhibitors, primary screen, counter-screen for MBD2 inhibitor project, biochemical, TR-FRET, human UHRF1, single concentration; actives 0.75% (n = 370,000); inhibition, % at 4.4 µM; UHRF1 binding to methylated oligo; E3 ubiquitin-protein ligase UHRF1 (Homo sapiens), Q96T88; in the data active means inhibition above about 21%;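 further: UHRF1 SRA domain binding a hemimethylated CpG hairpin DNA probe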
# Target sequence (Q96T88 whole entry, looked up, the tested form may be a part): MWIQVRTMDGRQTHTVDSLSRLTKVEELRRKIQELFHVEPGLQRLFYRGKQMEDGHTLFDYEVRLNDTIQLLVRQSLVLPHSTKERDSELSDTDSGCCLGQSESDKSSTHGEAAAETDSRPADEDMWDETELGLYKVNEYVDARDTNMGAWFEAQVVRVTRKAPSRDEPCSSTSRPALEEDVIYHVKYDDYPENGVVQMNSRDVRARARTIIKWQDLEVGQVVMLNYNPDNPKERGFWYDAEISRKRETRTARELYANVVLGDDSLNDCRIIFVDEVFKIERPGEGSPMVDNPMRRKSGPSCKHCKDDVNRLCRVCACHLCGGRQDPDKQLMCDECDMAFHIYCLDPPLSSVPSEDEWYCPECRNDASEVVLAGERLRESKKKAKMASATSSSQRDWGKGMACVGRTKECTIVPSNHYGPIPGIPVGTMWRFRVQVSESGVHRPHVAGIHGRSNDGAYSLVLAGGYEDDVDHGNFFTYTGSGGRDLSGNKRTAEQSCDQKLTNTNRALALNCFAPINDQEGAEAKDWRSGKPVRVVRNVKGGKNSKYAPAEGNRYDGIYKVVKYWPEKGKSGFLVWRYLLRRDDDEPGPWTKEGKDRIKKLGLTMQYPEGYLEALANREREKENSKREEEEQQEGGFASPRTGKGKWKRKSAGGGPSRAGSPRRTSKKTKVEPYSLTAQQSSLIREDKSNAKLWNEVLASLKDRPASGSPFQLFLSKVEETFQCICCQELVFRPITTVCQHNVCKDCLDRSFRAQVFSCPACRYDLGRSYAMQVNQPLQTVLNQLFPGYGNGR
# Rin1-Abl PPI inh – inhibitors of Rin1-Abl protein binding, primary screen, biochemical, TR-FRET. Tyrosine-protein kinase ABL1 (Homo sapiens) + Ras and Rab interactor 1 (Homo sapiens), …. inhibition, % at 7.35 µM. actives 0.4% (n = 360,000); in the data active means inhibition above about 5%, passing the limit was not always enough
# Hits are given with their value; – = inactive; · = no result shown.
SMILES,LEDGF integ inh,MBD2 DNA inh,TCR CD3 inh,UHRF1 binding,Rin1-Abl PPI inh
CC(CCN1CCC(CN2C(=S)NCC2Cc2ccccc2)CC1)c1ccccc1 (stereo not drawn),–,–,–,21.3,–
C#CCO[C@@H]1C[C@H](n2cnc3c(NC(=O)c4ccccc4)ncnc32)O[C@@H]1CO,–,–,–,–,–
Cc1cc(/C=N/N2CCN(C)CC2)c(C)n1-c1ccc(Cl)cc1,–,–,–,30,–
C[C@H]1COc2cccc(N3CCCC3)c2S(=O)(=O)N1,–,–,–,–,·
Cc1cc(NC(=O)CCc2ccccc2)c([N+](=O)[O-])cc1C,–,–,–,–,–
Cc1ccc(Nc2nc(N3CCOCC3)nc(N3CCOCC3)n2)cc1C,–,–,–,–,–
O=[N+]([O-])c1cc(-c2ccccc2)cc([N+](=O)[O-])c1O,–,–,–,–,–
Brc1ccc(CSc2nnc3ccccn23)cc1,–,–,–,32.6,–
CCCCn1c(O)c2n(c1=O)Cc1ccccc1N=C2c1ccc(OC)cc1,–,–,–,–,–
COc1cc(C(=O)NNC(=S)NC(=O)c2ccccc2C)cc(OC)c1OC,–,–,–,–,–
COc1ccccc1NC(=O)N1CCN(C)CC1,–,–,–,34.1,–
CCCCCCn1cc(CN2CC(N3CCN(CCO)CC3)CS2(=O)=O)nn1 (stereo not drawn),–,–,–,–,·
CCOc1ccc2c(c1)[nH]c(=S)n2C,–,–,–,38.7,–
COc1ccc(CNS(=O)(=O)/C=C/c2ccc(OC)cc2CNC(=O)OC(C)(C)C)cc1,–,–,·,–,·
CSc1ccc(CN2CCC(C)(Oc3ccccc3F)C2)cc1 (stereo not drawn),–,–,–,–,–
CCOC(=O)c1cc(-c2ccccc2)nn1CCC#N,–,–,–,43.6,–
COc1ccc(-c2nc3ccc(Cl)cn3c2Cc2ccccc2C(F)(F)F)cc1OC,–,–,–,–,–
COc1ccccc1N=NNc1ccccc1OC,–,–,–,–,–
O=C(OC12CCCN(C1)/C(=C/c1ccc(Cl)cc1)C2)C1CCCC1 (stereo not drawn),–,–,·,–,·
COc1cccc(=O)c2c(C)n(-c3cc(C)cc(C)c3)c(C)c12,–,–,–,–,–
COc1ccccc1C(=O)NCC(=O)N/N=C/c1ccc([N+](=O)[O-])cc1,–,–,–,25,–
CCc1nnc(NC(=O)CSc2sc3c(O)cc(=O)[nH]c3c2C#N)s1,–,13.2,–,35.3,–
COc1ccc(N(C(=O)c2snc(C(N)=O)c2N)C(C(=O)NC2CCCCC2)c2ccc(F)cc2)c(OC)c1 (stereo not drawn),–,–,–,–,–
O=C(NC1(O)C(=O)c2ccccc2C1=O)c1ccc(C(F)(F)F)cc1,–,–,–,–,18
C[C@@H]1CN([C@H](C)CO)S(=O)(=O)c2ccc(Br)cc2O[C@H]1CN(C)C(=O)Nc1ccccc1,–,–,–,21,–
SMILES,LEDGF integ inh,MBD2 DNA inh,TCR CD3 inh,UHRF1 binding,Rin1-Abl PPI inh
CCOC(=O)C1CCCN(C(=O)CN2C(=O)/C(=C/c3ccc(OC)cc3)Oc3ccccc32)C1 (stereo not drawn),–,–,–,22,–
COc1ccccc1Cc1c(-c2ccc(OC)c(OC)c2)nc2ccc(Br)cn12,–,–,–,–,–
COc1ccc(C2(c3ccc(OC)cc3)NC(=O)N(CC(=O)Nc3ccc(C(N)=O)cc3)C2=O)cc1,–,–,–,42,–
O=C(Cn1cnc2sc3c(c2c1=O)CCCC3)NCC(=O)Nc1c(F)cccc1F,–,–,–,22.2,–
CCN1/C(=C/C=C/c2sc3ccccc3[n+]2CC)Sc2ccccc21,·,·,·,·,–
CCOc1ccc(-n2c(SCC(=O)c3ccc4ccccc4c3)nnc2-c2ccc(OC)cc2)cc1,–,–,·,–,·
CC(SC(=S)N1CCCC1)C(=O)O (stereo not drawn),–,–,–,24.3,–
CC(C)OC(=O)CSc1nc2ccccc2s1,–,–,–,23,–
O=C1NC(=O)/C(=C/c2ccc(-c3cc(C(=O)O)ccc3Cl)o2)S1,–,–,–,–,–
Cc1ccc(-n2nc(-c3ccco3)cc2C(=O)O)c(C)c1,–,–,–,25,–
CCn1c2ccccc2c2cc(CN3CCN(Cc4cc(OC)ccc4O)CC3)ccc21,–,–,–,–,–
C/C(=N\NC(=O)CSCc1ccc([N+](=O)[O-])cc1)c1ccccc1,–,–,–,30.3,–
O=C(NCCN1CCOCC1)c1cccc(NS(=O)(=O)c2ccc(Br)cc2)c1,–,–,–,–,–
Cc1ccc(Nc2nc(C)c3c(n2)CC(C)CC3=O)c(C)c1 (stereo not drawn),–,–,–,28,–
Cc1ccc(-c2cnc(NC(=O)c3cccc(Br)c3)s2)c(C)c1,–,–,–,26,–
Cc1c(C(=O)OCC(=O)NCCc2ccc(S(N)(=O)=O)cc2)oc2ccccc12,–,–,–,37.1,–
O=S(=O)(NCc1ccccc1)c1ccc(Cl)cc1,–,–,–,–,–
Cc1ccc(S(=O)(=O)N2CC3(O)CN(C(=O)OC(C)C)N(C(=O)OC(C)C)CC3(OC(=O)NC3CCCC3)C2)cc1 (stereo not drawn),–,–,–,–,–
c1coc(-c2nc3c4ccccc4ccn3c2Cc2ccsc2)c1,–,–,–,22,·
COc1ccc(-c2cc(C(=O)Nc3ccc(S(=O)(=O)Nc4onc(C)c4C)cc3)c3ccccc3n2)cc1,60,–,–,–,–
CC(C)c1csc(CN2CCC(CO)(Cc3cccc(F)c3)CC2)n1,–,–,–,58.8,–
CCCCn1c(=O)[nH]c2nc3cc(NC(C)=O)ccc3nc2c1=O,–,–,–,45,–
Cc1ccc(C)n1Cc1ccc(C(=O)O)cc1,·,·,·,·,14.8
CCc1nc2ccc(C(=O)Nc3cccc(OCC(=O)N(C)C)c3)cn2c1N(C)Cc1cc2ccccc2s1,–,–,–,–,–
COc1cc(C(=O)c2ccccc2)c(OC)cc1C(=O)Nc1ccc(O)cc1,–,–,–,27.3,–
CCC(C)(C)NC(=O)Cc1ccc(F)cc1,–,–,–,–,–
COc1ccc2c(C)c(CC(=O)N3C[C@H]4C[C@@H](C3)c3cccc(=O)n3C4)c(=O)oc2c1OC,–,–,–,–,–
